Where “and” joins values, the source holds several entries; their conditions need not be identical. Equal values may be shown once. In all, about 5,500 compounds went through this assay and about 2,000 (36%) were called active. Another 18% or so got no clear call; they are omitted. The list shows a part of the results. Unmarked numbers belong to inactive results. Cut-off read from the data, not from the text of the source: active = normalized growth mostly below about 0.91 (no sharp cut-off); inconclusive = no clear call, values can overlap the other calls; inactive = mostly above about 0.92.
Test: chemical genetic growth profiling, strain panel (AID 1159580);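 note: tested at 20 µM; growth read once vehicle control cultures reached saturation at 30 °C; 1 = growth at the plate median or of vehicle wells; lower values mean less growth of the strain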
Conditions: growth OD
[1] = S. cerevisiae deletion strains, locus YAL013W, strain DEP1, hits give low values
[2] = S. cerevisiae deletion strains, locus YDR150W, strain NUM1, hits give low values
[3] = S. cerevisiae deletion strains, locus YGR078C, strain PAC10, hits give low values
[4] = S. cerevisiae deletion strains, locus YJR075W, strain HOC1, hits give low values
[5] = S. cerevisiae deletion strains, locus YPL055C, strain LGE1, hits give low values

Which results are given for `O=c1oc2ccccc2cc1[N+](=O)[O-]`?
normalized growth [1]: 0.0574 (active); normalized growth (S. cerevisiae deletion strains, locus YBR229C, strain ROT2, hits give low values): 0.0595 (active); normalized growth (S. cerevisiae deletion strains, locus YCL061C, strain MRC1, hits give low values): 0.0567 (active); normalized growth (S. cerevisiae deletion strains, locus YDL101C, strain DUN1, hits give low values): 0.0763 (active); normalized growth (S. cerevisiae deletion strains, locus YDL134C, strain PPH21, hits give low values): 0.049 (active); normalized growth [2]: 0.0585 (active); normalized growth (S. cerevisiae deletion strains, locus YEL061C, strain CIN8, hits give low values): 0.0579 (active); normalized growth (S. cerevisiae deletion strains, locus YGR052W, strain FMP48, hits give low values): 0.114 (active); normalized growth [3]: 0.0524 (active); normalized growth (S. cerevisiae deletion strains, locus YGR229C, strain SMI1, hits give low values): 0.0596 (active); normalized growth (S. cerevisiae deletion strains, locus YHR030C, strain SLT2, hits give low values): 0.0818 (active) and 0.0892 (active); normalized growth (S. cerevisiae deletion strains, locus YHR079C, strain IRE1, hits give low values): 0.106 (active); normalized growth (S. cerevisiae deletion strains, locus YHR082C, strain KSP1, hits give low values): 0.105 (active); normalized growth (S. cerevisiae deletion strains, locus YHR087W, strain rtc3, hits give low values): 0.0624 (active); normalized growth (S. cerevisiae deletion strains, locus YJL095W, strain BCK1, hits give low values): 0.104 (active); normalized growth (S. cerevisiae deletion strains, locus YJR043C, strain POL32, hits give low values): 0.0547 (active); normalized growth (S. cerevisiae deletion strains, locus YJR066W, strain TOR1, hits give low values): 0.102 (active); normalized growth [4]: 0.0787 (active); normalized growth (S. cerevisiae deletion strains, locus YKL171W, strain NNK1, hits give low values): 0.106 (active); normalized growth (S. cerevisiae deletion strains, locus YKL190W, strain CNB1, hits give low values): 0.0491 (active); normalized growth (S. cerevisiae deletion strains, locus YKL203C, strain TOR2, hits give low values): 0.0901 (active); normalized growth (S. cerevisiae deletion strains, locus YLR039C, strain RIC1, hits give low values): 0.0723 (active); normalized growth (S. cerevisiae deletion strains, locus YLR058C, strain SHM2 (second series), hits give low values): 0.0528 (active); normalized growth (S. cerevisiae deletion strains, locus YLR085C, strain ARP6, hits give low values): 0.071 (active); normalized growth (S. cerevisiae deletion strains, locus YLR113W, strain HOG1, hits give low values): 0.137 (active); normalized growth (S. cerevisiae deletion strains, locus YLR262C, strain YPT6, hits give low values): 0.0758 (active); normalized growth (S. cerevisiae deletion strains, locus YML094W, strain GIM5, hits give low values): 0.0733 (active); normalized growth (S. cerevisiae deletion strains, locus YMR219W, strain ESC1, hits give low values): 0.0518 (active); normalized growth (S. cerevisiae deletion strains, locus YMR263W, strain SAP30, hits give low values): 0.0584 (active); normalized growth (S. cerevisiae deletion strains, locus YNL153C, strain GIM3, hits give low values): 0.057 (active); normalized growth (S. cerevisiae deletion strains, locus YNL183C, strain NPR1, hits give low values): 0.119 (active); normalized growth (S. cerevisiae deletion strains, locus YNL207W, strain RIO2, hits give low values): 0.0939 (active); normalized growth (S. cerevisiae deletion strains, locus YNL298W, strain CLA4 (second series), hits give low values): 0.0711 (active); normalized growth (S. cerevisiae deletion strains, locus YNL322C, strain KRE1, hits give low values): 0.0611 (active); normalized growth (S. cerevisiae deletion strains, locus YNR030W, strain Alg12, hits give low values): 0.0702 (active); normalized growth (S. cerevisiae deletion strains, locus YOL006C, strain TOP1, hits give low values): 0.0751 (active); normalized growth (S. cerevisiae deletion strains, locus YOR119C, strain RIO1, hits give low values): 0.0989 (active); normalized growth (S. cerevisiae deletion strains, locus YOR231W, strain MKK1, hits give low values): 0.106 (active); normalized growth [5]: 0.0749 (active); normalized growth (S. cerevisiae deletion strains, locus YPL241C, strain CIN2, hits give low values): 0.0745 (active); normalized growth (S. cerevisiae deletion strains, locus YPL256C, strain CLN2, hits give low values): 0.0976 (active); normalized growth (S. cerevisiae deletion strains, locus YPR135W, strain CTF4, hits give low values): 0.155 (active); normalized growth (S. cerevisiae strains, strain wild type, hits give low values): 0.0506 (active)

For `COc1cc2c(CCNC(C)=O)c[nH]c2cc1O`, which normalized growth [1] is on record?
The normalized growth was 1.02.

What about the normalized growth (S. cerevisiae deletion strains, locus YAL040C, strain CLN3, hits give low values) of the same compound?
Its normalized growth is 1.01.

What about the normalized growth (S. cerevisiae deletion strains, locus YCL061C, strain MRC1 (second series), hits give low values) of the same compound?
Its normalized growth is 1.01.

What about the normalized growth [2] of the same compound?
The normalized growth was 1.01.

What about the normalized growth (S. cerevisiae deletion strains, locus YDR363W, strain ESC2, hits give low values) of the same compound?
Its normalized growth is 1.02.

And the normalized growth (S. cerevisiae deletion strains, locus YER002W, strain NOP16, hits give low values)?
The normalized growth was 1.02.

And the normalized growth [3]?
The normalized growth was 1.

And the normalized growth [4]?
Its normalized growth is 1.02.

What about the normalized growth (S. cerevisiae deletion strains, locus YMR307W, strain GAS1, hits give low values) of the same compound?
Its normalized growth is 1.

What about the normalized growth (S. cerevisiae deletion strains, locus YNL128W, strain TEP1, hits give low values) of the same compound?
The normalized growth was 1.02.

And the normalized growth (S. cerevisiae deletion strains, locus YNL175C, strain NOP13, hits give low values)?
Its normalized growth is 0.998.

What about the normalized growth (S. cerevisiae deletion strains, locus YNL197C, strain WHI3, hits give low values) of the same compound?
Its normalized growth is 1.02.

What about the normalized growth (S. cerevisiae deletion strains, locus YNL224C, strain SQS1, hits give low values) of the same compound?
The normalized growth was 0.996.

What about the normalized growth (S. cerevisiae deletion strains, locus YOR083W, strain WHI5 (second series), hits give low values) of the same compound?
The normalized growth was 1.

And the normalized growth [5]?
The normalized growth was 1.02.

From PubChem BioAssay AID1159580 (chemical genetic matrix, 2015)
